# Screening data deposited in PubChem by several laboratories.
# V-ATPase pH = regulators of yeast V-ATPase proton transport. S. cerevisiae, pHLuorin cytosolic pH fluorescence. response, % at 10 µM. 350,000 compounds, 0.37% hits. AID 504577; in the data active means response mostly above about 7.3%, no sharp cut-off; inactive means mostly below about 5.4%; further: actives read high
# HSV augment = increases HSV replication in cells | HSV replication augmentation in cells, fold increase | maximum fold increase | 220,000 compounds, 0.005% hits | AID 1956; in the data active means maximum fold increase above about 1.5; inconclusive means no clear call, values can overlap the other calls; tested in PC3 cells
# MIN6 prolif = inducers of beta-cell replication in MIN6 cells | MIN6 cells proliferation, ATPlite luminescence, 48 h; cells starved in 0.2% serum; 100% = growth in 10% serum | proliferation, % at 10 µM | 330,000 compounds, 0.29% hits;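 active means compounds whose signal lies at least 3.5 SD above the mean of all wells on their plate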
# Cardio protect = modulators protecting cardiomyocytes from myocardial damage. H9c2 cardiomyocytes, H2O2 injury protection, ATPLite, 2 h. 360,000 compounds, 0.63% hits. protection from H2O2 cell death, % at 20 µM;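 active means compounds giving at least 50% protection of heart cells from peroxide-induced death in the single-dose screen, raw or plate-pattern-corrected value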
# Yeast superoxide = caloric restriction mimetics inhibiting age-related superoxide in yeast; S. cerevisiae aged cells, superoxide DHE fluorescence; stronger effect = lower value; superoxide response (% of plate mean), % at 10 µM; 330,000 compounds, 0.18% hits;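 active means superoxide response under a set limit, about three screen SD below normal, cut at about 65% in these data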;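 further: yeast aged for seven days with compound at 30 °C before DHE staining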
# p-CIP stab down = p/CIP protein destabilization; F442A p/CIP-EGFP cells, EGFP fluorescence, 16 h; 290,000 compounds, 0.01% hits; Q05BA5; decrease of EGFP signal, % at 10 µM;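 active means EGFP signal decrease of at least 30% at 10 µM or well 3 SD below plate mean, unless failing retest; inactive means the rest, including hits failing retest or dose response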
# Hits are given with their value; n = inactive; u = inconclusive; x = no result given. Rows were chosen to be rich in hits. Some 1.4% of all compounds tested hit in one or more screens of this group.
SMILES,V-ATPase pH,HSV augment,MIN6 prolif,Cardio protect,Yeast superoxide,p-CIP stab down
COc1cccc(/C=C2/CN(C)CC3=C2OC(N)=C(C#N)C3c2cccc(OC)c2)c1 (configuration not stated),n,n,n,n,n,n
CCN1CCc2c(sc(NC(=O)c3ccc(S(=O)(=O)N(C)c4ccccc4)cc3)c2C(=O)NC)C1,n,x,n,56.9,n,n
O=C(CN1C(=O)S/C(=C/c2cccs2)C1=O)N1CCOCC1,n,n,n,n,n,n
O=C1N=c2ccccc2=C1c1sc(Nc2cccc(O)c2)nc1O,n,x,n,54,n,n
CCC(=O)N1CCN(c2ccc(NC(=O)c3cc4ccccc4o3)cc2Cl)CC1,n,x,n,53,n,n
Cc1ccc(C)c2[nH]c(=O)c(CN(Cc3ccc4c(c3)OCO4)Cc3nnnn3Cc3ccco3)cc12,n,n,n,60,n,n
O=c1cc(-c2ccc(O)c(O)c2)oc2cc(O)cc(O)c12,n,n,n,61.9,n,n
CCOC(=O)C1CCN(C(=O)c2cc(COc3ccc(F)cc3F)on2)CC1,n,x,n,n,n,n
COc1ccc(CC(=O)NNC(=O)COc2ccc(Cl)cc2C)cc1S(=O)(=O)N1CCOCC1,n,x,n,n,65,x
COc1ccc(/C(C)=N/NC(=O)c2nnn(-c3nonc3N)c2CN(C)c2ccccc2)cc1,n,x,n,n,n,n
COc1cccc(NCc2cc(=O)oc3cc(-c4ccccc4)c(O)cc23)c1,21,n,n,n,n,n
O=C(Cn1ccc(NC(=O)OCc2ccccc2)nc1=O)NCc1ccc2[nH]ccc2c1,n,x,n,n,n,x
CC1Oc2ccccc2N(CC(=O)N2CCCC2)C1=O (configuration not stated),14.4,x,n,n,n,n
CCOc1ccc2[nH]c(=O)c(CN(Cc3nnnn3Cc3ccco3)C3CCCCC3)cc2c1,n,n,n,59,n,n
CCOC(=O)c1c2ccc(OCC(=O)N/N=C/c3ccc(Cl)cc3)cc2n2ccccc12,x,x,x,x,x,n
O=C(N/N=C/c1cccc(C(F)(F)F)c1)c1ccc(O)cc1,n,n,n,n,63,n
COc1ccc(C(=O)C2CCCN(C(=O)CSC)C2)cc1OC (configuration not stated),n,x,n,n,n,n
Cc1[nH]n(-c2ccccc2)c(=O)c1/C=N/N1C(=O)c2ccc3c4c(ccc(c24)C1=O)CC3,n,n,n,65.2,n,n
O=C(NCc1cccs1)c1csc([C@@H]2O[C@H](CO)[C@H](O)[C@H](O)[C@H]2O)n1,x,x,x,n,x,x
CC(NC(=O)C1CCCN1S(=O)(=O)c1ccccc1)c1ccccc1 (configuration not stated),n,x,n,n,n,n
Cc1ccc(-c2cnn3c(N4CCOCC4)cc(C)nc23)cc1,n,x,n,n,n,n
CC1(C(=O)Nc2ccc(Cl)cc2)Cc2c(-c3ccc(C(N)=O)cc3)ccnc2O1 (configuration not stated),x,x,x,n,x,x
c1ccc(C2CCC(N3CCN(c4ccccc4)CC3)CC2)cc1 (configuration not stated),n,x,n,n,n,n
Cn1c(=O)c2cc(NC(=O)CCc3cccnc3)ccc2n1Cc1cccc(C(F)(F)F)c1,x,x,x,n,x,x
Cc1[nH]n(C)c(=O)c1C(=O)c1c(-c2ccccc2Cl)noc1C,n,n,n,n,65.5,n
SMILES,V-ATPase pH,HSV augment,MIN6 prolif,Cardio protect,Yeast superoxide,p-CIP stab down
COc1cccc2nc3cc(C)c(C)cc3nc12,n,n,n,n,63,n
COCCn1cnnc1SCC(=O)c1ccc(S(=O)(=O)N2CCCC2)cc1,n,n,n,n,n,n
Cc1ccc(C(=O)Nc2nnc(SCC(=O)N3CCCc4ccccc43)s2)cc1,9.0,n,n,n,n,n
COc1ccccc1N(CC(=O)NC1CCCCC1)S(=O)(=O)c1cccs1,n,n,n,n,n,n
COc1ccc(N2CCCC2=O)cc1S(=O)(=O)N1CCOCC1,n,x,x,n,x,x
COc1ccc(CC(=O)NNC(=O)COc2ccc(C)cc2)cc1S(=O)(=O)N1CCOCC1,n,x,n,n,n,x
COc1ccc(Br)cc1C(=O)N/N=C/c1cccnc1,n,x,n,n,n,n
O=C(NCc1n[nH]c(=O)c2ccccc12)C1CC(=O)N(c2ccccc2)C1 (configuration not stated),n,x,n,67.1,n,x
Cn1c(=O)c2cc(S(=O)(=O)NC(Cc3ccccc3)C(=O)NCc3ccco3)ccc2n(C)c1=O (configuration not stated),n,n,n,n,n,n
Cc1[nH]c(-c2ccco2)nc1C(=O)O,23,n,n,n,n,n
O=c1[nH]nc(CNc2ccc(O)cc2)c2ccccc12,n,n,n,87.3,n,n
O=C(CSc1nnc(-c2cnccn2)n1Cc1ccco1)c1ccc2ccccc2c1,n,x,n,n,n,47
C[C@@H]1CN([C@H](C)CO)C(=O)c2cc(C#CC(C)(C)O)cnc2O[C@@H]1CN(C)C(=O)C1CC1,n,x,x,n,x,x
O=[N+]([O-])c1ccc(-c2nc(Nc3ccc(O)cc3)c3ccccc3n2)cc1,n,x,n,51.7,n,n
CCOc1ccccc1NC(=O)c1oc2ccccc2c1NC(=O)C1CCCO1 (configuration not stated),n,n,n,52,n,n
O=C(/C=C/NNC(=O)c1ccc(Cl)cc1)c1ccccc1,n,n,n,n,n,n
O=c1cc(O)c2c(=O)n(-c3ccccc3)c3c(c2o1)CCCCCC3,n,n,n,n,n,n
O=C(CCS(=O)(=O)c1ccccc1)Nc1nc(-c2ccccn2)cs1,n,n,n,51,n,x
CN(C)CCCNc1ccc(S(N)(=O)=O)cc1[N+](=O)[O-],n,n,n,n,n,n
CCn1nc(C)cc1-c1nnc(Sc2ncc([N+](=O)[O-])s2)n1C,n,x,n,n,n,n
CC(NC(=O)CCc1nnc(CCCc2ccccc2)o1)c1ccccc1 (configuration not stated),n,n,n,n,n,n
CCCCC(=O)OCC(=O)Nc1ccc(SC(F)F)cc1,n,n,n,n,n,n
O=C(CSc1nnc(-c2cccnc2)n1Cc1ccco1)c1ccccc1,n,x,n,50,n,n
COCCCNc1nc2cc(OC)c(OC)cc2c2nc(-c3ccccc3)nn12,n,x,n,56,n,n
COc1cc(C)nc(NS(=O)(=O)c2ccc(C)cc2)n1,n,n,n,n,n,n
SMILES,V-ATPase pH,HSV augment,MIN6 prolif,Cardio protect,Yeast superoxide,p-CIP stab down
CNC(=O)COC(=O)/C=C/c1cn(-c2ccccc2)nc1-c1ccc(C)o1,n,n,n,56.4,n,n
Cc1nn(-c2ccccc2)c(N2CCCC2)c1/C=N/n1cnc2scc(-c3ccccc3)c2c1=O,n,u,n,62,n,n
CC1CCCN(C(C(=O)Nc2ccc3c(c2)OCO3)c2ccccc2)C1 (configuration not stated),14,n,n,n,n,n
Cc1nn(-c2ccccc2)c(N2CCCC2)c1/C=C1\N=C(c2ccc(F)cc2)OC1=O,n,n,n,n,n,n
O=C(/C=C/NNC(=O)c1ccccc1)c1ccc(Br)cc1,n,n,n,59.3,n,n
CCOc1ccc(NC(=O)c2c(NC(=O)CNCCN3CCOCC3)sc3c2CCC3)cc1,n,x,n,n,n,n
